Data from PubChem BioAssay AID686978 (National Center for Advancing Translational Sciences (NCATS), 2013).
In all, about 420,000 compounds went through this assay and about 64,000 (15%) were called active. Not shown: some 27% with an inconclusive outcome. A selection follows. Values without a mark were called inactive. Calls follow the shape of the dose curve; as a rule, active = well fitted inhibition curve with a large enough effect; inconclusive = small, poorly fitted or top-dose-only effect; inactive = flat fitted curve, though single readings scatter.

Experiment: qHTS for Inhibitors of human tyrosyl-DNA phosphodiesterase 1 (TDP1): qHTS in cells in absence of CPT; also: nearly all actives have a fitted effect of over 55% in size
Conditions: DT40 Tdp1-/- hTDP1 cells, no CPT, ATP luminescence, 48 h; activity change, negative = growth inhibition: at 46.2 µM (top of the series)
Summary of the method: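 A cellular qHTS used chicken DT40 cells lacking endogenous Tdp1 but carrying stably transfected human TDP1. Compounds were applied without camptothecin, and cell growth kinetics were judged by ATP-dependent luminescence after ≥48 hr.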
% is scaled to controls: 0 for no effect and ±100 for the full control effect; potency is read from the fitted curve at half-maximal effect.

First: Cc1nnc(SCC(=O)NNC(=O)c2ccc(Cl)cc2)n1CC1CCCO1 (stereo not given)
Second: CC(=O)Nc1ccc(NC(=O)CSc2nnc(COc3ccccc3C)n2CC2CCCO2)cc1 (stereo not given)
The “activity change, negative = growth inhibition” value of the first is higher: -3.71% for the first, -6.91% for the second.

Compared with `CCN1C(=O)CS/C1=N\c1nccs1`, `Cc1ccc(-c2csc(NC(=O)Cc3cccs3)n2)cc1C` is higher in “activity change, negative = growth inhibition” value: -2.04% for the first, -1.64% for the second.

Compared with `CCOC(=O)NC(=O)C(=CNc1cccc(OC)c1)C(=O)NC(=O)OCC`, `CCOC(=O)COc1cc(OCC(=O)OCC)c2c(=O)cc(-c3ccccc3)oc2c1` is lower in “activity change, negative = growth inhibition” value: -8.39% for the first, -24.5% for the second.

First: CC(=O)CSc1nnc(CSc2ncccn2)n1C1CCCCC1
Second: Cc1ccc(-c2nnc3ccc(SCC(N)=O)nn23)cc1
The “activity change, negative = growth inhibition” value of the first is higher: -0.234% for the first, -27% for the second.

First: O=C(Nc1nc(-c2cccnc2)cs1)c1ccccc1F
Second: Cc1ccc(-c2csc(NC(=O)c3cnccn3)n2)cc1C
The “activity change, negative = growth inhibition” value of the first is higher: 3.03% for the first, -9.21% for the second.

Going from `CC(=O)NCCC(=O)Nc1nc(-c2ccc3c(c2)OCCO3)cs1` to `CC(=O)c1c(C)[nH]c(C(=O)NCc2ccc(C)cc2)c1C`, the “activity change, negative = growth inhibition” value falls from -6.56% to -28.4%.

Going from `CC1=C(C(=O)Nc2cc(C)ccn2)C(c2cnn(C)c2)C2=C(CC(c3ccccc3)CC2=O)N1` (stereo not given) to `O=C(Nc1ccn(Cc2ccccc2)n1)c1cccc(F)c1`, the “activity change, negative = growth inhibition” value falls from -9.41% to -29.1%.

Going from `O=P(O)(O)C(O)c1ccc2ccccc2c1` (stereo not given) to `O=C(Nc1nn(Cc2ccccc2F)cc1Br)c1cccs1`, the “activity change, negative = growth inhibition” value falls from 8.08% to -22.2%.

Going from `FC(F)(F)Oc1ccc(-c2cn3cccnc3n2)cc1` to `COc1nc(-c2ccc(Cl)cc2)ccc1-c1noc(-c2cccs2)n1`, the “activity change, negative = growth inhibition” value rises from -19% to -8.38%.

Compared with `Cc1cc(C)cc(C(=O)NC(CC(N)=O)c2ccc(N3CCC(N4CCCCC4)CC3)c([N+](=O)[O-])c2)c1` (stereo not given), `COc1ccc(/C(O)=C2/C(=O)C(=O)N(CC3CCCO3)C2c2ccc(OC)c(OC)c2)cc1` (stereo not given) is higher in “activity change, negative = growth inhibition” value: 3.31% for the first, 5.95% for the second.

Going from `COc1cc(-c2nc(-c3ccncc3)no2)cc(OC)c1OC` to `COc1ccc(OC)c(-n2nnc(-c3nc(-c4cc(OC)c(OC)c(OC)c4)no3)c2C)c1`, the “activity change, negative = growth inhibition” value falls from 0.674% to -28.3%.

First: CC(CNS(=O)(=O)c1ccc(Br)cc1)CN(C)C (stereo not given)
Second: O=C(Nc1ccn(Cc2ccccc2)n1)c1n[nH]c([N+](=O)[O-])c1Cl
The “activity change, negative = growth inhibition” value of the first is lower: -28.4% for the first, -23.2% for the second.

With `O=C1CC2(CC(c3ccc(Cl)cc3)=NO2)C(=O)N1c1ccccc1` (stereo not given) the “activity change, negative = growth inhibition” value was 2.88%.

In the case of `O=C(Nc1nc(-c2ccc3c(c2)OCO3)cs1)c1ccncc1`, the Potency is reported as 13 µM (active).
For `Cc1ccc(-c2csc(NC(=O)C3=COCCO3)n2)cc1C`, the Potency was 4.11 µM (active).
For `CCOc1nc(-c2ccc(OC)cc2)ccc1-c1noc(-c2cc(OC)c(OC)c(OC)c2)n1`, the Potency was 3.66 µM (active).
In the case of `COc1ccc(-c2cc(-c3nc(-c4cc(OC)c(OC)c(OC)c4)no3)[nH]n2)c(OC)c1`, the Potency is reported as 13 µM (active).
For `O=C(Nc1ccn(Cc2ccc(F)cc2)n1)c1ccncc1`, the Potency was 11.6 µM (active).
